# Hits are enriched below; roughly 21% of the tested compounds scored in any of these assays.
# NS1 function inh = inhibitors of influenza NS1 protein function; Potency, µM (highest dose often 46.1 µM), for inactives: at the highest dose activity, positive = more growth; 0.4% of 270,000 active; calls by dose curve; also: potency is read from the fitted curve at half-maximal effect; actives are rising curves; nearly all actives have a fitted effect of over 50% in size
#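 OD600 was taken as the measure of yeast growth restored by compound in an NS1-expressing S. cerevisiae strain. Cells had been washed out of glucose medium and diluted 1:100 into galactose -URA medium, pH 6.0.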
# Cycloheximide cs = counter-screen for Shiga toxin inhibitors: cycloheximide protein synthesis inhibition; cell reporter, cycloheximide protein synthesis inhibition counterscreen; max response, %; 12% of 300,000 active; AID 2314; in the data active = max response mostly above about 13%, no sharp cut-off; inactive = mostly below about 14%; also: read at 38.3 µM for the half of the compounds with a filed dose; 0% is about no effect
# Pf growth 96h = P. falciparum growth inhibition at 96 hour, primary screen for plastid delayed-death inhibitors; P. falciparum luciferase reporter growth, 96 h; Potency, µM (series often up to 28.7 µM), without a hit: at the top dose activity change, negative = inhibition, hits mostly inhibitors; 6.9% of 320,000 active; AID 504834; also: potency is read from the fitted curve at half-maximal effect; % is scaled to controls: 0 for no effect and ±100 for the full control effect
#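 P. falciparum expressing integrated firefly luciferase grown in erythrocytes (2% hematocrit, 0.05% parasitemia final) with compounds for 96 hours at 37 C, 5% CO2. Growth inhibition read as loss of luminescence after adding luciferase detection reagent.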
# Shiga toxin inh = inhibitors of Shiga toxin in Vero cells | Vero cells, Shiga toxin protein synthesis inhibition reporter | inhibition, % at 38.7 µM | 9.2% of 290,000 active | AID 2315; in the data active = inhibition mostly above about 28%, no sharp cut-off; inactive = mostly below about 43%; also: 0% is about no effect
# SARS PLP yeast = inhibitors of SARS-CoV papain-like protease in yeast | Potency, µM (highest dose often 32.9 µM), for the others: at the highest dose activity, positive = growth rescue, hits mostly activators | S. cerevisiae expressing SARS-CoV PLpro, growth rescue | AID 485353 | 0.19% of 330,000 active; calls by dose curve; also: potency is read from the fitted curve at half-maximal effect; 0% is about no effect; nearly all actives have a fitted effect of over 55% in size
# Pf growth 48h = P. falciparum growth inhibition at 48 hours (one generation); Potency, µM (titrated, usually from 28.7 µM), for the others: at the highest dose activity change, negative = inhibition, usual class: inhibitors; P. falciparum luciferase growth in erythrocytes, 48 h; 5.9% of 310,000 active; AID 504832; also: potency is read from the fitted curve at half-maximal effect; % is scaled to controls: 0 for no effect and ±100 for the full control effect
#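 Compounds are pin-transferred into medium, infected erythrocytes (2% hematocrit, 0.1% parasitemia final) are added, and plates sit one parasite generation at 37 C in 5% CO2. Detection reagent is then added and luminescence measured.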
# Numbers without * were called inactive; ? = inconclusive; . = no result shown; + = active, no number. Unless noted, calls follow the shape of the dose curve; as a rule, active = well fitted inhibition curve with a large enough effect; inconclusive = small, poorly fitted or top-dose-only effect, or another doubt; inactive = no such curve, though single readings can be large or run the other way.
SMILES,NS1 function inh,Cycloheximide cs,Pf growth 96h,Shiga toxin inh,SARS PLP yeast,Pf growth 48h
COCC(=O)Nc1ccc(Nc2ccccc2)cc1,?,12.0,1.2%,60.5*,-4.2%,-12.7%
CCn1cc(C(=O)O)c(=O)c2cc(Br)ccc21,-61.3%,-1.6,.,-2.4,0.0%,2.62µM*
CCOCCCNC(=O)CSc1nc2nc(C)c(Cc3ccccc3)c(C)n2n1,.,9.0,4.65µM*,2.6,0.0%,1.3%
Cc1ccc(NC(=O)CCc2c(C)nn(-c3ccc(N4CCOCC4)nn3)c2C)cc1,-14.4%,22.6*,?,6.8,1.6%,9.5%
CC(=O)Nc1ccc(/C=N/OCC(=O)Nc2ccc(C)cc2)cc1,25.3%,22.8*,100.4%,15.2*,7.7%,41.3%
O=c1[nH]cnc2nn(-c3ccccc3)nc12,-11.8%,14.3,.,83.9*,0.4%,275.5%
CC(=O)c1c(C)[nH]c(C(=O)OCC(=O)NCCc2ccc(F)cc2)c1C,-3.9%,-3.7,?,1.6,-0.9%,?
COc1ccccc1-c1n[nH]c(=S)n1Cc1ccco1,.,-3.3,17.3%,1.3,-3.3%,-4.1%
O=C(NCc1ccco1)c1ccc2ccccc2n1,-57.0%,-1.8,10.4µM*,-4.5,-3.6%,7.6%
Cc1ccc(C(=O)N/C(=C\c2ccc(Cl)cc2)C(=O)NCCCN2CCOCC2)cc1,3.2%,-1.9,-19.9%,-6.4,-9.6%,-10.0%
CCC(=O)Nc1cccc(-c2nc3ccccc3c(=O)o2)c1,-12.2%,-5.0,-9.6%,-22.1,8.2%,-1.7%
CN(c1ccccc1C(=O)O)S(=O)(=O)c1ccc2[nH]c(=O)[nH]c2c1,1.6%,-3.6,?,19.7,-1.7%,-0.6%
CCC/C(O)=C1\C(=O)CC(C)(C)CC1=Nc1ccc(OC)cc1,-26.5%,-0.8,?,.,-4.4%,-28.0%
c1ccc(-c2noc(-c3ccno3)n2)nc1,2.2%,30.7*,12.8%,48.5*,0.3%,33.8%
O=C(c1ccc2oc(CCCc3ccccc3)nc2c1)N1CCCC1,-34.4%,63.1*,21.6%,129.4*,1.9%,24.1%
O=C(CN(c1ccc(Cl)cc1)S(=O)(=O)c1ccc(Cl)c([N+](=O)[O-])c1)NCCc1ccc(F)cc1,10.3%,-7.1,11.7µM*,-11.1,3.8%,?
COC(=O)CN(C)C(=O)c1ccc(OC)c(OC2CCN(C(C)C)CC2)c1,8.8%,23.5*,?,30.3*,-0.2%,0.0%
COc1cccc(CNCc2ccccc2Br)c1OC,-7.8%,-2.0,9.28µM*,.,1.8%,2.6%
CCN(CC)CCNCc1cc(Br)ccc1OCC(=O)NCc1ccccc1,4.7%,4.4,11.7µM*,-12.6,-0.1%,?
COc1cc(C(=S)N2CCOCC2)ccc1OS(=O)(=O)c1ccccc1[N+](=O)[O-],26.3%,11.4,50.6%,-11.6,-4.0%,-9.0%
COc1ccc2c(c1)C(=O)CCC2c1ccccc1 (stereo not given),-40.2%,1.0,5.22µM*,-7.1,-5.2%,-9.2%
Cc1ccc(C(=O)N/N=C/c2ccc(OC(=O)c3ccccc3Cl)cc2)cn1,-5.5%,13.7*,?,26.2,-3.5%,-10.7%
C/C(=N\NC(=O)c1cc(C2CC2)nc2ccccc12)c1ccc(O)cc1O,-15.7%,-7.6,-1.8%,-10.4,?,?
CCNC(=O)COC(=O)c1cc(-c2ccc(OC)cc2)nc2ccccc12,-25.3%,0.5,57.1%,-17.8,-19.5%,22.3%
COc1cccc(Nc2nc(-c3sc(C)nc3C)cs2)c1,-120.4%,42.3*,-1.7%,61.8*,-24.4%,32.4%
SMILES,NS1 function inh,Cycloheximide cs,Pf growth 96h,Shiga toxin inh,SARS PLP yeast,Pf growth 48h
CCCSc1nc(C)c(-c2csc(C(C#N)=C3CCCC3)n2)cc1C#N,16.1%,16.0,21.0%,31.5,0.4%,0.7%
COc1ccc(OC)c(C2=NOC(C(=O)Nc3ccc4c(c3)OCCO4)C2)c1 (stereo not given),-4.5%,12.6,-24.3%,7.6,0.4%,-22.1%
O=C(Oc1ccc(/C=N/O)cc1)c1ccccc1Cl,-47.5%,51.3*,30.7%,68.8*,-1.9%,22.3%
COc1cc(/C=N/NC(=O)Cn2cnc3ccccc3c2=O)ccc1O,-2.1%,-7.6,15.2%,-1.7,0.1%,11.4%
O=S1(=O)N=C(Nc2nc3c(s2)CCCC3)c2ccccc21,14.2%,28.3*,8.2%,56.6*,-13.8%,281.6%
O=C(COc1ccccc1Cl)NC(=O)NC1CCCC1,-34.2%,26.2*,?,25.9,10.4%,.
CN1C[C@@H]2C(c3ccc(C(F)(F)F)cc3)C3(c4cccnc4)CC2(C3)[C@H]1c1ccccc1 (stereo not given in full),-17.4%,-4.6,2.94µM*,-7.2,0.6%,2.33µM*
Cc1ccccc1CS(=O)(=O)CCC(=O)N1CCN(c2ccc(N3CCOCC3)nn2)CC1,-3.1%,-3.3,-2.0%,-4.8,1.3%,-25.9%
O=C(CN(c1ccc(Cl)cc1)S(=O)(=O)c1ccc(Cl)c([N+](=O)[O-])c1)NCCc1ccccc1,0.5%,6.1,?,-3.1,-0.3%,?
C=CCn1c(=S)[nH]c2cc(C(=O)NCCc3ccc(S(N)(=O)=O)cc3)ccc2c1=O,.,.,0.6%,.,-2.4%,?
C#CCn1c(=NC(=O)c2ccc(S(=O)(=O)N3CCc4ccccc4C3)cc2)sc2cc(S(N)(=O)=O)ccc21,?,-7.7,5.22µM*,-17.2,-7.7%,?
COc1ccc2nc(N3CCN(C(=O)c4ccc5ncsc5c4)CC3)sc2c1,.,.,?,.,5.2%,?
O=C(NCc1ccco1)c1ccc(Cl)c(S(=O)(=O)N2CCCC2)c1,.,.,2.62µM*,.,-2.1%,9.28µM*
O=C(Nc1ccc(Cl)cc1)Nc1ccc(Br)cn1,-1.5%,9.1,?,22.3,-2.6%,.
Cc1oc(-c2ccc(Cl)cc2)nc1CS(=O)CC(=O)N1CCC2(CC1)OCCO2 (stereo not given),10.6%,-2.1,16.3%,-11.9,5.7%,14.5%
CC(NC(=O)C1CCCN(C(=O)N(C)C)C1)c1ccccc1 (stereo not given),0.2%,-3.3,.,4.1,-1.6%,6.7%
CCOC(=O)c1sc(NCC2CCCO2)nc1C (stereo not given),0.6%,+,?,10.0,-2.8%,38.4%
COc1cc(OC)nc(/N=C/NO)n1,2.2%,13.6,13.9%,-6.1,-0.1%,32.7%
COc1cc(/C=N/NC(=O)c2ccc(-c3ccccc3)cc2)cc(OC)c1OC,22.9%,14.2,16.5µM*,10.2,5.9%,?
CC(C)CC(=O)Nc1ccc2nn(-c3ccccc3)nc2c1,-12.4%,66.2*,50.8%,53.4*,-14.5%,230.6%
CCOC(=O)C1CCCN(C(=O)COc2ccc(N(C)S(=O)(=O)c3ccc(F)cc3)cc2)C1 (stereo not given),.,-2.1,?,-12.4,1.0%,?
CC(=O)Nc1ccc(NC(=O)C(C)OC(=O)CNS(=O)(=O)/C=C/c2ccc(C)cc2)cc1 (stereo not given),.,.,-16.5%,.,.,11.1%
O=C(Nc1nc2cc3c(cc2s1)OCO3)c1ccc(N2C(=O)CCC2=O)cc1,-1.5%,-0.1,7.9%,19.3,-1.3%,2.2%

# Compound activity from PubChem BioAssay.
